Data on 9 molecules can be found in PubChem BioAssay (NCI).

Common to all, as to experiment: NCI-60 one-dose screen, 48 h (100 = growth as untreated, 0 = no growth, -100 = all killed)
The subject of one assay is HT29 colon. To be noted: 10 µM unless noted.
Another assay concerns SNB-75 CNS. The note with it: 10 µM unless noted.
The test system of a further assay is SNB-19 CNS. To be noted: 10 µM unless noted.
A further assay concerns U251 CNS. To be noted: 10 µM unless noted.
The subject of a further assay is SK-MEL-5 melanoma. To be noted: 10 µM unless noted.
For a further assay, the system named is UACC-62 melanoma. To be noted: 10 µM unless noted.
In a further assay the test system is LOX IMVI melanoma. The note with it: 10 µM unless noted.
In the next assay the test system is SK-MEL-28 melanoma. The note with it: 10 µM.
The subject of a further assay is SK-MEL-2 melanoma. To be noted: 10 µM unless noted.
In another assay the test system is EKVX NSCLC. The note with it: 10 µM unless noted.
The next assay deals with SN12C renal. The note with it: 10 µM unless noted.
The test system of another assay is UO-31 renal. To be noted: 10 µM unless noted.
A further assay relates to TK-10 renal. To be noted: 10 µM unless noted.
In another assay the test system is ACHN renal. To be noted: 10 µM unless noted.
In another assay the test system is CAKI-1 renal. The note with it: 10 µM unless noted.
The test system of another assay is A498 renal. To be noted: 10 µM unless noted.
The subject of a further assay is CCRF-CEM leukemia. To be noted: 10 µM unless noted.
The next assay has as its system MOLT-4 leukemia. To be noted: 10 µM unless noted.
The next assay deals with SR leukemia. To be noted: 10 µM unless noted.
A further assay deals with PC-3 prostate. To be noted: 10 µM unless noted.

The panel holds about 83,000 compounds, 20% with a hit somewhere; the sample as a whole holds those more often.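 48-hour exposure, single concentration, 96-well plates; percent growth endpoint where 0 means no net growth. Active: below 10.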 A number with no mark means an inactive call. The source made the active and inactive calls.

Turning to `CCCc1c(C)c2sc(=O)[nH]c2[nH]c1=O`, the growth in the assay with HT29 colon was 110%; with SNB-75 CNS it was 99.1%; in the assay with SNB-19 CNS, 101%; in the assay on U251 CNS, 99.5%; with SK-MEL-5 melanoma, 100%; with UACC-62 melanoma, 105%. The growth was 100% with LOX IMVI melanoma; 110% with SK-MEL-28 melanoma; 108% in the assay with SK-MEL-2 melanoma; 98.8% in the assay on EKVX NSCLC; 107% in the assay on SN12C renal; 94.8% with UO-31 renal. Further, the growth with TK-10 renal is 110%; with ACHN renal, 106%; in the assay on CAKI-1 renal, 99%; in the assay with A498 renal, 112%; in the assay with CCRF-CEM leukemia it was 124%; in the assay on MOLT-4 leukemia, 106%. For the same molecule, the growth in the assay on SR leukemia is 109%.
On to `O=C(CCc1nnc2sc(-c3ccc(Cl)cc3Cl)nn12)c1nc2ncccc2[nH]1`, for which the growth was -13% (active) in the assay with HT29 colon; 35.3% with SNB-75 CNS; 26.9% with SNB-19 CNS; -74.2% (active) in the assay on U251 CNS; -38.6% (active) with PC-3 prostate; -36.6% (active) with UACC-62 melanoma. Also, the growth in the assay on LOX IMVI melanoma was -88.3% (active); with SK-MEL-28 melanoma it was -9.94% (active); in the assay with EKVX NSCLC it was -26.2% (active); in the assay on SN12C renal, -7.29% (active); in the assay on UO-31 renal, -82% (active); with TK-10 renal, -31.6% (active). For the same molecule, the growth is -48% (active) in the assay on ACHN renal; -15.7% (active) with CAKI-1 renal; -68.6% (active) with A498 renal; 6.98% (active) in the assay with CCRF-CEM leukemia; 5.44% (active) in the assay with MOLT-4 leukemia.
As to `O=C1c2cc(Br)ccc2Oc2cc([N+](=O)[O-])ccc2N1c1ccc(I)cc1F`, the growth with HT29 colon was 99.6%; with SNB-75 CNS, 89.5%; in the assay on SNB-19 CNS, 94%; with U251 CNS it was 94.4%; with PC-3 prostate, 103%; with UACC-62 melanoma it was 87.2%. In addition, the growth is 93.5% with LOX IMVI melanoma; 113% with SK-MEL-28 melanoma; 101% in the assay on SK-MEL-2 melanoma; 91.9% in the assay with EKVX NSCLC; 94.2% with SN12C renal; 73% with UO-31 renal. For the same molecule, the growth in the assay on TK-10 renal is 112%; in the assay with CAKI-1 renal, 84.9%; in the assay on A498 renal, 98.9%; in the assay with CCRF-CEM leukemia it was 96.8%; in the assay on MOLT-4 leukemia, 85%.
For the molecule `COc1ccc(Br)c(/C=C2\SC(=Nc3ccc(O)cc3)NC2=O)c1`, the growth in the assay on HT29 colon is 113%; in the assay with SNB-75 CNS it was 72.2%; in the assay with SNB-19 CNS it was 85.5%; in the assay with U251 CNS, 86.6%; with UACC-62 melanoma it was 89.5%; with LOX IMVI melanoma it was 91.2%. Besides, the growth with SK-MEL-28 melanoma is 101%; in the assay with SK-MEL-2 melanoma it was 96.2%; with EKVX NSCLC, 88.7%; with SN12C renal it was 89.7%; with UO-31 renal it was 49.8%; with TK-10 renal, 96.4%. In addition, the growth was 75.8% in the assay on CAKI-1 renal; 97.6% in the assay with A498 renal; 75% in the assay on CCRF-CEM leukemia; 85.2% in the assay with MOLT-4 leukemia; 110% in the assay on SR leukemia.
Turning to `COc1ccc(CCN2CCC(CN(C)Cc3cnn(-c4ccccc4)c3)CC2)cc1`, the growth is 33.5% with HT29 colon; 59.9% with SNB-75 CNS; 9.09% (active) with U251 CNS; 34% in the assay with PC-3 prostate; 18.9% with SK-MEL-5 melanoma; -14.2% (active) in the assay with UACC-62 melanoma. The growth is 2.01% (active) with LOX IMVI melanoma; 33.4% with SK-MEL-28 melanoma; 37.3% with SK-MEL-2 melanoma; 23.7% with SN12C renal; 12.7% in the assay with UO-31 renal; 45.5% with TK-10 renal. Further, the growth in the assay on ACHN renal was 21.3%; in the assay with CAKI-1 renal, 15.7%; in the assay with A498 renal it was 42.9%; in the assay with CCRF-CEM leukemia, 0.563% (active); with MOLT-4 leukemia, 3.15% (active); with SR leukemia, 5.6% (active).
For the molecule `C=C(C)CCC(C)N1CCC(N2CCC(C(=O)NCCc3ccccc3)CC2)CC1` (stereo unspecified), the growth with HT29 colon is 39.3%; in the assay on SNB-75 CNS it was 105%; with U251 CNS, 77.4%; with PC-3 prostate, 59.7%; in the assay with SK-MEL-5 melanoma, 10.9%; in the assay with UACC-62 melanoma, 68.9%. Moreover, the growth in the assay on LOX IMVI melanoma is 63.1%; in the assay on SK-MEL-28 melanoma, 90%; with SK-MEL-2 melanoma, 99.3%; with SN12C renal, 57.5%; in the assay on UO-31 renal it was 78.2%; with TK-10 renal, 114%. Besides, the growth in the assay on ACHN renal was 72.1%; in the assay on CAKI-1 renal, 89.1%; in the assay on A498 renal it was 72%; in the assay on CCRF-CEM leukemia, 45.5%; in the assay with MOLT-4 leukemia it was 42.9%; with SR leukemia it was 4.33% (active).
Regarding `CCOC(=O)C(CC(=O)O)=C(C(=O)OCC)C(=O)OCC`, the growth was 134% with HT29 colon; 91.8% in the assay on SNB-75 CNS; 109% in the assay on SNB-19 CNS; 112% with PC-3 prostate; 113% in the assay with UACC-62 melanoma; 106% in the assay with LOX IMVI melanoma. For the same molecule, the growth in the assay with SK-MEL-28 melanoma was 101%; with SN12C renal, 104%; with UO-31 renal, 98.8%; in the assay on TK-10 renal, 120%; with ACHN renal, 105%; in the assay on CAKI-1 renal it was 99.6%. Also, the growth in the assay on A498 renal was 104%; in the assay with CCRF-CEM leukemia, 110%; with MOLT-4 leukemia it was 95.8%; in the assay on SR leukemia, 95.8%.
In the case of `O=Cc1cc2ccccc2nc1Nc1nccs1`, the growth was 33.9% with HT29 colon; 79.4% in the assay with SNB-75 CNS; 70.4% in the assay with U251 CNS; 49.5% in the assay with PC-3 prostate; 82.2% in the assay on SK-MEL-5 melanoma; 84.5% in the assay on UACC-62 melanoma. Besides, the growth in the assay with LOX IMVI melanoma is 31.7%; in the assay on SK-MEL-28 melanoma, 104%; with SK-MEL-2 melanoma it was 105%; in the assay with EKVX NSCLC, 98.5%; in the assay with SN12C renal, 45.5%; in the assay on UO-31 renal it was 31.2%. The growth is 101% with TK-10 renal; 31.5% in the assay with ACHN renal; 79.5% in the assay with CAKI-1 renal; 81.9% with A498 renal; 33.9% in the assay on SR leukemia.
For the molecule `O=Nc1c(O)ccc2ccccc12.O=Nc1c(O)ccc2ccccc12.O=Nc1c([O-])ccc2ccccc12.[Fe+3]`, the growth in the assay on HT29 colon was 109%; in the assay on SNB-75 CNS it was 72.7%; in the assay with SNB-19 CNS, 109%; with PC-3 prostate, 88.9%; with UACC-62 melanoma, 95.6%; in the assay on LOX IMVI melanoma, 98.8%. In addition, the growth with SK-MEL-28 melanoma is 104%; in the assay with SK-MEL-2 melanoma, 107%; with SN12C renal, 99.6%; in the assay on UO-31 renal, 60.2%; with TK-10 renal, 127%; in the assay with ACHN renal, 102%. Moreover, the growth is 106% with CAKI-1 renal; 105% in the assay on A498 renal; 107% in the assay with CCRF-CEM leukemia; 110% in the assay with MOLT-4 leukemia; 105% in the assay on SR leukemia.
